The campaign covered roughly 6,200 compounds. About 2,900 (47%) were called active. The set was probably picked from earlier hits. The list shows a part of the results. Unmarked numbers belong to inactive results. No stated cut-off is given here; in the data, active means inhibition above about 50%; inactive means the rest.
Assay: Mycobacterium tuberculosis growth inhibition, primary screen (AID 1259343)
Conditions: inhibition: at 10 µM, hits give high values; outcome: 10 uM

SMILES | inhibition
CCCc1cc(=O)[nH]c(-n2nc(C)cc2NC(=O)C2c3ccccc3Oc3ccccc32)n1 | 99% (active)
OCc1sc(N2CCOCC2)nc1-c1ccccc1 | 89.7% (active)
COC(=O)c1ccc(CN(Cc2ccco2)Cc2ccc(C)s2)o1 | 73.9% (active)
O=C(NCc1ccco1)c1cc(-c2cccs2)on1 | 35.1%
Cc1oc(-c2ccccc2Cl)cc1CO | 35.3%
O=C(NCc1ccc2c(c1)OCO2)c1cccs1 | 52.8% (active)
O=S1(=O)N(CCN2CC=C(c3c[nH]c4cc(F)ccc34)CC2)c2cccc3c2N1CCC3 | 12.6%
O=C(Cc1cc(-c2cc3ccccc3o2)on1)NCCc1ccccc1 | 6.56%
O=c1c2ccccc2ncn1CCCCSc1ccccc1 | 89.1% (active)
CN(Cc1ccco1)C(=O)NCCc1cccc(Cl)c1 | 49.7%
O=C(Nc1ccc(Oc2ccccc2)cc1)C1=COCCO1 | 49.4%
CC(SC(=S)N1CCCC1)c1nc(C2CC2)no1 (stereo not given) | -46.6%
COCCCNC(=O)CSc1nnc(Nc2ccccc2Cl)s1 | 80.1% (active)
Cn1c2ccccc2n2c3ncccc3c(=O)c(C#N)c12 | 41.8%
CCC(=O)c1ccc(-c2ccc(Br)cc2F)cc1 | 29%
Cc1cc(C2=NNC(=NC3CCCC3)SC2)c(C)n1Cc1ccco1 | 99.4% (active)
N#Cc1ccc(Nc2ccc(OC3CCCC3)cc2)nc1 | 93.4% (active)
Cc1cc(=O)[nH]c(-n2nc(C)cc2NC(=O)c2ccc(C(F)(F)F)cc2)n1 | 98.6% (active)
CCOc1cc(C(=O)Nc2cc(C)nn2-c2nc(C)cc(=O)[nH]2)cc(OCC)c1OCC | 100% (active)
COc1ccc(/C=N\n2c(-c3ccc(Cl)cc3)csc2=N)cc1 | 38.1%
COc1ccc(C2C=C(c3ccc(Cl)cc3)Nc3nnnn32)cc1 (stereo not given) | 7.81%
Cc1ccc(S(=O)(=O)NC(c2cccs2)C2CC2)cc1C (stereo not given) | 37.1%
Oc1c(C(c2ccc(F)cc2)N2CCOCC2)ccc2cccnc12 (stereo not given) | 82.2% (active)
Cc1cccc(-c2ccc(NC(=O)C3CCN(C(=O)c4ccncc4)CC3)cc2)c1 | inactive
CCC(=O)c1ccc(OCc2cc(-c3ccccc3)on2)cc1 | 92.5% (active)
COc1ccc(COc2ccc(N(C)C(N)=O)cc2)c(Cl)c1 | 15.9%
O=c1c(-c2ccc3c(c2)OCCO3)c(C(F)(F)F)oc2cc(O)ccc12 | 104% (active)

SMILES | inhibition
O=c1c(Cl)c(Cl)cnn1CCOc1ccc(Br)cc1 | 33.5%
CC(C)(C)c1ccc(-c2nnc(SCC(N)=O)o2)cc1 | 98.8% (active)
COc1ccc(OCCCOc2ccc(Cl)cc2Cl)cc1 | 27.8%
Cc1nc2ccc(I)cn2c1C=NNc1ccc2ccccc2c1 | 60.2% (active)
Cc1ccc(Cn2nc(-c3ccccc3)ccc2=O)cc1 | 70.6% (active)
O=C(NCc1cccc(-c2ncc(-c3ccc(F)cc3)[nH]2)c1)c1cccs1 | 22.9%
C=CCNC(=O)C=Cc1cccs1 | 92.6% (active)
CC(O)c1ccc(Oc2ccc(Br)cc2)cc1 (stereo not given) | 72.8% (active)
Clc1ccc2nnc(-c3ccc(Br)cc3)n2n1 | 68.1% (active)
COc1cccc(C(=O)Nc2cc(C)nn2-c2nc(C)c(C)c(=O)[nH]2)c1OC | 7.56%
O=C(CCc1ccccc1)C1CCCN(Cc2nc(CC3CC3)no2)C1 (stereo not given) | inactive
CN(C1CCCCC1)S(=O)(=O)N1CCN(c2cccc(F)c2C#N)CC1 | 10.2%
CC(C)c1ccc(S(=O)(=O)NCC2CCCO2)cc1 (stereo not given) | -25.1%
Cc1cc(OCc2cccc(Cl)c2)ccc1N | 92.4% (active)
O=[N+]([O-])c1ncc[nH]1 | 43.1%
CN(Cc1cc(-c2ccccc2)no1)Cc1cccc2nonc12 | 27.9%
O=C(CN1C(=O)CC2(CCCC2)C1=O)c1ccc(Cl)s1 | -28.2%
OC(c1ccccc1)c1ncc(-c2ccc(Oc3ccccc3)cc2)[nH]1 (stereo not given) | 36.3%
Cc1ccc(NC2CCCN(C(=O)c3cc4ccccc4o3)C2)cc1C (stereo not given) | inactive
COc1ccc(OCCSc2nnc(-c3ccc(OC)c(OC)c3)o2)cc1 | 91.1% (active)
Cc1cc(OCCCn2cnc3ccccc32)ccc1[N+](=O)[O-] | 61.1% (active)
O=C(Cc1cc(-c2cc3ccccc3o2)on1)NCc1cccs1 | 28.1%
O=c1[nH]c(=O)n(CCC2=CCCCC2)c(O)c1C=C1C=CC=N1 | 89.4% (active)
O=C(O)/C=C/C=C/c1ccccc1 | 38.2%
COc1ccc(/C=C/C(=O)NNC(=O)COc2ccc(C)cc2)cc1 | 95.6% (active)
N/C(=N/O)c1cncc(OCC(F)(F)F)n1 | 92% (active)
Cc1cc(=O)[nH]c(-n2nc(C)cc2NC(=O)C2CC2)n1 | 100% (active)

SMILES | inhibition
O=C(c1cc(COc2ccc3c(c2)CCCC3)on1)N1CCCCO1 | 92.2% (active)
CC(C)c1cc(NCCN(C)C)n2ncc(-c3ccccc3)c2n1 | -10.7%
S=c1nn[nH]n1-c1cccc(Cl)c1 | 10%
CC(C)c1cccc(OCCOc2cccc3cccnc23)c1 | 58.4% (active)
CC(C(=O)Nc1ccc(C23CC4CC(CC(C4)C2)C3)cc1)n1cncn1 (stereo not given) | 95.9% (active)
Cc1cccc(CC(=O)N(C)CC2Cc3ccccc3O2)c1 (stereo not given) | 21%
O=S(=O)(c1ccc(Cl)s1)N1CCN(c2ccc(F)cc2)CC1 | -6.71%
Cc1nc(N2CCCC(C)C2)c2cnn(-c3ccc(F)cc3)c2n1 (stereo not given) | 23.5%
CCOc1ccc(NC(=O)CCSc2nnc(C)s2)cc1 | 91.3% (active)
Cc1ccccc1-c1noc(-c2cccc(NC(=O)CCN3CCCO3)c2)n1 | 19.4%
CC(C)NC(=O)c1ccc(-c2ccc([N+](=O)[O-])cc2Cl)o1 | 37.9%
C=C(C)CN=c1scc(-c2ccco2)n1N=Cc1ccc(O)cc1O | 89.4% (active)
COC(=O)c1cc(-c2cc3ccccc3o2)on1 | 99.1% (active)
Cc1ccc(C)c2sc(OC3CCN(S(=O)(=O)c4cccnc4)CC3)nc12 | 31.8%
NC(=S)Cc1nc2ccccc2[nH]1 | 98.2% (active)
OCc1cc(-c2cc3ccccc3o2)on1 | 8.03%
Cc1ccc(-c2nnc(SCc3c(C)noc3C)o2)cc1 | 79% (active)
Fc1cccc(-c2nnn(CCc3ccccn3)n2)c1 | 65.1% (active)
Cc1c(NC(=S)NCc2ccccn2)c(=O)n(-c2ccccc2)n1C | 92.7% (active)
Oc1ccc(Br)cc1C=NNc1ccc(F)cc1F | 58.9% (active)
CC(C)(C)c1noc(COc2ccc(O)cc2)n1 | 39.8%
CCOC(=O)C1(Cc2cccc(C(F)(F)F)c2)CCN(Cc2ccc(C#CCCO)cc2)CC1 | 51.2% (active)
CN1c2ccccc2-c2nc3ccccc3n2C1c1ccco1 (stereo not given) | 24.8%
O=C(c1ccc(-c2ccccc2)cc1)C1CCCN(C(=O)c2ccc3nccnc3c2)C1 (stereo not given) | 18.2%
Clc1cccc(C2CCN(Cc3nc(COc4ccccc4)no3)C2)c1 (stereo not given) | 92.9% (active)
CC1CN(c2ccc(C(=O)NC(c3ccccc3)c3ccc(Cl)cc3)cn2)CCN1 (stereo not given) | 33.2%
CC(=O)C1=C(C(F)(F)F)N(C)C(=S)N(C)C1c1ccccc1 (stereo not given) | 70% (active)

SMILES | inhibition
CSc1c(C#N)c(SCC(=O)c2cc3ccccc3oc2=O)[nH]c(=O)c1C#N | 83% (active)
CC1(C)C2CCC1(C)C(NC(=O)COc1ccccc1Cl)C2 (stereo not given) | 91.4% (active)
O=C(O)c1cn(Cc2ccccc2)nc1OCc1ccccc1 | 72.7% (active)
O=S(=O)(NCC1CCC(c2ccccc2)CC1)C1CCOCC1 (stereo not given) | -0.68%
CC(C)(C)OC(=O)Nc1cc2ccccc2cc1C(=O)O | 79.6% (active)
CCCCSc1n[nH]c(=S)s1 | -27%
Cc1cc(N)c2ccccc2[n+]1CCCCCCCCCC[n+]1c(C)cc(N)c2ccccc21 | 72.6% (active)
Cc1cc(=O)[nH]c(-n2nc(C)cc2NC(=O)c2ccco2)n1 | 101% (active)
Cc1ccc(-c2csc(-c3ccc(O)cc3)n2)s1 | 11.1%
CC1=CC(=O)c2c(O)cccc2C1=O | 102% (active)
O=C1OC(c2ccccc2)OC(=O)C1=Cc1ccc(OCc2ccc3c(c2)OCO3)cc1 (stereo not given) | 84.2% (active)
C(=NNc1ccc2ccccc2n1)c1ccccn1 | -19.7%
O=C(Nc1ccc(OCC(F)(F)F)cc1)c1cnccn1 | 25.9%
O=C(CCc1ccccc1)N1CCN(c2ccc(O)cc2)CC1 | 78.6% (active)
CC(C)NC(=O)CSc1nnc(Nc2ccccc2Cl)s1 | 78.8% (active)
COc1cccc(-c2cc(C(=O)O)nc3cc(-c4ccc(Cl)cc4)nn23)c1 | 59.4% (active)
O=C(NS(=O)(=O)c1ccc2c(c1)OCCCO2)c1ccc(F)cc1 | -7.16%
S=c1[nH]nc(CSc2nc3ccccc3s2)o1 | -31.5%
CCc1c(C)nc(-n2nc(C)cc2NC(=O)c2cc(C(F)(F)F)cc(C(F)(F)F)c2)[nH]c1=O | -3.31%
CC(C)(C)c1cc2nc(C(=O)O)cc(-c3ccccc3Cl)n2n1 | 58.8% (active)
Cc1cc(OCc2nc(C(=O)NCC(C)C)cs2)ccc1Cl | 8.24%
Cc1ccccc1N1CCN(C(=O)CCc2nnc(CCCc3ccccc3)o2)CC1 | 26%
Fc1ccc(-n2cc(-c3ccnc(NCc4ccco4)n3)cn2)cc1 | 18.7%
C=CCN=c1scc(-c2ccc(C)cc2)n1N=C(C)c1cccnc1 | 84.7% (active)
